High-throughput results deposited in PubChem by NMMLSC.
Avidin fluor: compound fluoresces at 488/530 nm on avidin beads; fluorescence (KMESF) at 10 µM; hit rate 0.38% among 220,000; compound fluorescence 488/530 nm, flow cytometry; stronger effect = higher value; in the data active means fluorescence above about 47
RGS8-Gao reg: modulates binding of RGS8 to human Galphao. P09471. multiplexed bead flow cytometry; actives lie on both sides. response (percent of control binding), % at 10 µM. hit rate 0.34% among 220,000. AID 1423; in the data active means response below about 60% or above about 140%; inactive means in between;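 further: Galphao activated as the GDP aluminium fluoride complex binding bead-coupled RGS8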
Target sequence (P09471 whole entry, looked up): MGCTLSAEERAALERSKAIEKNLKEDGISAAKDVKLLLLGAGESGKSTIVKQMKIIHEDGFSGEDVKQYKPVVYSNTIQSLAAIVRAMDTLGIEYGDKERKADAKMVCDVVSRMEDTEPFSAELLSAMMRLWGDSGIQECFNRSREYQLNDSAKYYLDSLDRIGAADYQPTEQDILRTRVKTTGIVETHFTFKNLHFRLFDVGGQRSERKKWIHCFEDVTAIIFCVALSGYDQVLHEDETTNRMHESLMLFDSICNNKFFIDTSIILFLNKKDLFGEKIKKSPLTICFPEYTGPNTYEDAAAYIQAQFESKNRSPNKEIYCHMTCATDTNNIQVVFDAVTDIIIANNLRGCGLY
RGS16-Gao HTS: RGS16-Galphao interaction regulator (human). O15492+P09471. bead-based flow cytometry RGS16-Galphao binding, fluorescence; actives lie on both sides. binding response (% of control), % at 10 µM. hit rate 0.38% among 220,000. AID 1441; call rule not given here;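 further: Galphao activated by GDP with aluminum fluoride before binding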
RGS4-Gao reg: human RGS4-Galphao interaction regulation | Multiplexed bead flow cytometry, RGS4-Galphao binding; actives lie on both sides | P09471 | hit rate 0.33% among 220,000 | binding response (% of control), % at 10 µM | AID 1415; in the data active means binding response below about 49% or above about 150%; inactive means in between;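 further: fluorescent Galphao activated with aluminum fluoride binding bead-coupled RGS4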
RGS7-Gao: human RGS7-Galphao interaction regulation. P09471. Multiplexed bead flow cytometry, RGS7-Galphao binding; actives lie on both sides. binding response (% of control), % at 10 µM. hit rate 0.35% among 220,000; in the data active means binding response below about 49% or above about 150%; inconclusive means no clear call, values can overlap the other calls; inactive means in between;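 further: fluorescent Galphao held in activated GDP-AlF4 state binding bead-coupled RGS7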
GSH fluor: GSH bead compound fluorescence profile. GSH beads flow cytometry, compound fluorescence 488/530 nm; stronger effect = higher value. fluorescence (KMESF) at 10 µM. hit rate 0.25% among 190,000; in the data active means fluorescence above about 89;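 further: glutathione beads carrying GST-tagged Bcl family fusion proteins plus one bare bead set; values are compound well signal with DMSO vehicle wells as background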
The depositor's hits bear a star; ? = inconclusive; · = no result shown; [ ] = remark or other dose. An excerpt weighted towards active compounds, which were near 1.2% of everything screened.

SMILES	Avidin fluor	RGS8-Gao reg	RGS16-Gao HTS	RGS4-Gao reg	RGS7-Gao	GSH fluor
COc1ccc(C2C(C(=O)NC(C)C)c3ccccc3C(=O)N2C)cc1OC (stereo unspecified)	54*	97	86	110	118	48
NC(=O)[C@@H]1CCCCNc2c(I)cc([N+](=O)[O-])cc2C(=O)N[C@@H](CCC(=O)O)C(=O)N[C@@H](CO)C(=O)N1	12	102	105	101	100	18
O=C(C1CCN(S(=O)(=O)c2cccc3cccnc23)CC1)N1CCN(C2CCCCC2)CC1	27	102	102	102	105	14
COc1ccccc1NC(=O)Cc1cccs1	13	99	101	99	99	25
Cc1ccc(C(=O)OCC(=O)N2CCc3ccccc32)cc1	50*	105	120	120	115	10
COc1ccc(-n2c3c(cc(C(=O)NCc4ccco4)c2=O)C(=O)CC(C)(C)C3)cc1	10	107	118	103	102	25
CN(C)CCCN(C(=O)c1ccco1)c1nc2ccc(F)cc2s1	12	104	102	103	?	15
COC(=O)c1cccc(NC(=O)c2onc3c2CCCC3)c1	17	100	98	100	101	16
COc1ccc(Cl)cc1C(=O)Nc1nnn(C)n1	6	112	133	109	107	257*
COc1ccc2ccccc2c1CN1CCCC(CO)C1 (stereo unspecified)	57*	100	102	101	113	18
CSc1ccc(Cl)c(C(=O)NCc2ccco2)c1	3	98	60	95	103	250*
Cc1cc(NC(=O)CSc2nc3ccsc3c(=O)n2NC(=O)c2ccccc2)no1	1	39*	23*	19*	25*	64
N/C(=N\OC(=O)c1cccs1)c1ccccc1	51*	102	85	116	148	5
Cc1nc(NCCN2CCOCC2)c2nnn(Cc3ccccc3Cl)c2n1	8	103	93	101	100	46
CCOC(=O)C1CCCN(C(=O)c2ccccc2SCCOC)C1 (stereo unspecified)	102*	100	105	111	145	30
OCCN(Cc1ccccc1)Cc1ccc(C(F)(F)F)cc1	25	100	102	102	98	25
CC(NC(=O)CCN1N=C(c2ccccc2)CCC1=O)c1ccc2c(c1)OCCO2 (stereo unspecified)	7	81	44	85	80	10
CCOCCCNC(=O)/C(C#N)=C/c1ccc(-c2ccc(S(=O)(=O)N3CCOCC3)cc2)o1	11	75	19	93	93	22
Cc1cc(C(=O)NNC(=O)C2CCCC2)c(C)o1	11	104	106	101	99	15
CCOc1ccc(S(=O)(=O)Nc2ccc(C(=O)N/N=C(\C)c3ccc(-n4ccnc4)cc3)cc2)cc1	50*	112	162	145	143	27
O=C1/C(=C/C=C/c2ccccc2)Oc2c1ccc(O)c2CN1CCN(CCO)CC1	7	97	85	85	?	·
CCc1ccc(N2CC(C(=O)Nc3ccc(C)c(S(=O)(=O)N4CCOCC4)c3)CC2=O)cc1 (stereo unspecified)	5	145*[activator]	168	181*[activator]	152*[activator]	34
Cc1cc(NC(=O)c2ccccc2)n(C(C)(C)C)n1	4	101	100	99	?	·
O=C(NC(c1ccccc1)c1ccccc1)c1ccc(S(=O)(=O)C(F)F)cc1	58*	100	102	102	110	16
Cc1nn(C(C)C(=O)N/N=C/c2ccc(N(C)C)cc2)c(C)c1[N+](=O)[O-] (stereo unspecified)	5	98	100	97	?	·
CCCn1c2c(c(O)c(C(=O)NCc3ccccc3)c1=O)CCCC2	54*	103	100	105	113	15
Cc1cc(C)cc(N(CC(=O)NCc2ccco2)C(=O)CCC(=O)Nc2ccccn2)c1	33	100	102	100	101	24
COc1ccccc1NC(=O)CCN1CCCCCC1	-2	4.6*	-2.5*	3.0*	0.6*	32
CCc1ccccc1NC(=O)Cn1cccc1C1=NC(c2ccccc2)CO1 (stereo unspecified)	51*	102	110	106	127	21
CCOc1ccc(/C(O)=C2\C(=O)C(=O)N(c3cc(C)on3)C2c2ccccc2OC)cc1 (stereo unspecified)	76*	116	162	142	138	15
